Test results: PubChem BioAssay AID602350 (Broad Institute, 2012)
Results with a measured potency or affinity are listed apart. Activity calls are given as the source filed them.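 The calls were made as follows: active = absorbance falls by 30% or more versus neutral controls, with a potency fitted within twice the top valid dose; inconclusive = no clear call, values can overlap the other calls; inactive = change opposite to expected direction, plus the rest.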

Molecular target: Protein disulfide-isomerase (Homo sapiens) (UniProt P07237)
Sequence (P07237 whole entry, looked up): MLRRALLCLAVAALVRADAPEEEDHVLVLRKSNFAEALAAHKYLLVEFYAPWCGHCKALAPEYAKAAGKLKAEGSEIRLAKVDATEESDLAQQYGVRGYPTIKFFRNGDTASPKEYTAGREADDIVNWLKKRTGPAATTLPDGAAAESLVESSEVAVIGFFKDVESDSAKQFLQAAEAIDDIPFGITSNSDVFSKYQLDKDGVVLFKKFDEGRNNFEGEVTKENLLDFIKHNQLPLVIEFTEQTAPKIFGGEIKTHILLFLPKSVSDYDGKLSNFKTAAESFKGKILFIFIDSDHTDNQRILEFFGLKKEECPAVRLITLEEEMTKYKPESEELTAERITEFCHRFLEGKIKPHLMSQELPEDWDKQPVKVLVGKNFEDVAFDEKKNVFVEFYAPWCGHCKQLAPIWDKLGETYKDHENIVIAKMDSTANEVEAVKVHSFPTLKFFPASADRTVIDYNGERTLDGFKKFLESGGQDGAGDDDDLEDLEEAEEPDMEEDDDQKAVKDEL
Test: PDI inhibitors, insulin aggregation turbidity, dose response, biochemical, absorbance, cherry-picked samples (AID 602350)

Compound | outcome
O=C(Nc1nc2ccccc2s1)c1cccc(S(=O)(=O)N2CCc3ccccc32)c1 | inactive
CC[C@]12c3[nH]c4cc(-c5ccco5)ccc4c3CCN1C(=O)[C@@H](CC(=O)NCc1ccco1)C[C@@H]2C(=O)N1CCN(C(=O)c2ccco2)CC1 | inactive
Cc1ccc(NC(=O)CSC(C)C(=O)OCc2cc(=O)oc3cc(O)ccc23)cc1 (centres undefined) | inactive
O=C1/C(=C\c2ccc(O)cc2)CCC1CNc1ccc(Cl)cc1 (centres undefined) | inactive
COc1ccc(/C=C/C(=O)c2cc(F)ccc2OC(=O)c2ccccc2OC)cc1OC | inactive
CCCCC(=O)OC1CCC2C3CCc4cc(O)ccc4C3CCC12C (centres undefined) | inactive
CN(C)S(=O)(=O)c1ccc(C(=O)Nc2ccc3nc(N4CCOCC4)sc3c2)cc1 | inactive
CCCCn1c(SCC(=O)NC2CCS(=O)(=O)C2)nc2ccccc2c1=O (centres undefined) | inactive
C[C@]12CC[C@@H]3c4ccc(O)cc4C(=O)C[C@H]3[C@@H]1CC[C@@H]2O | inactive
Cc1noc(C)c1S(=O)(=O)Nc1ccc2c(c1)CC(=O)N([C@@H](C)CO)C[C@@H](C)[C@@H](CN(C)S(=O)(=O)c1ccc(F)cc1)O2 | inactive
CCc1ccc(NC(=O)Nc2ccncc2)cc1 | inactive
Cc1ccc2nsnc2c1NC(=O)c1cccnc1Cl | inactive
CC1(C(=O)Nc2cccc3c2CCCC3)CCN1C(=O)c1cccc(F)c1 (centres undefined) | inactive
CCOC(=O)c1c(-c2ccccc2)oc2cc(Br)c(O)cc12 | inactive
CNc1ncnc2c1ncn2[C@H]1CN(Cc2cccc3ccccc23)C[C@@H](CO)O1 | inactive
COc1cc(C2C(C#N)=C(N)Oc3cc(O)ccc32)cc(OC)c1OC (centres undefined) | inactive
CCOC(=O)C(C)c1n[nH]c(=O)c2ccccc12 (centres undefined) | inactive
CCOc1ccc2nc(SCC(=O)c3ccc(Cl)s3)sc2c1 | inactive
Cc1cc(=O)c(C(=O)Nc2cccc(C(=O)NC3CC3)c2)nn1-c1ccccc1 | inactive
CC(C)Oc1cccc(C(=O)NC(=S)Nc2cccc(NC(=O)c3ccccc3Cl)c2)c1 | inactive

Compound | outcome
Cc1cc(NC(=O)CSc2[nH]c(=O)cc(C(F)(F)F)c2C#N)no1 | inactive
Cc1[nH]c2ccc(C(=O)NC3CCCC3)cc2c1C | inactive
C[C@H]1CN([C@@H](C)CO)C(=O)Cc2cc(NC(=O)Nc3ccccc3)ccc2O[C@@H]1CN(C)Cc1ccccc1 | inactive
CC(C)Cn1c(N)c(C(=O)COC(=O)c2ccc(O)cc2)c(=O)n(C)c1=O | inactive
COc1cccc(/C=C2\CCCCC2=O)c1 | inactive
COc1cccc(-n2ccnc2SCC(=O)Nc2cc(OC)ccc2OC)c1 | inactive
Cc1ccc(-c2cc(C(=O)NNC(=O)c3csc(N4CCOCC4)n3)c3ccccc3n2)cc1 | inactive
C[C@@H]1CN([C@@H](C)CO)C(=O)c2cc(NC(=O)Cc3cn(C)c4ccccc34)ccc2O[C@@H]1CN(C)S(=O)(=O)c1ccc(F)cc1 | inactive
CCOC(=O)C1(CC2CC2)CCN(Cc2cc(Cl)c(O)c(OC)c2)CC1 | inactive
CCOC(=O)c1ccc2c(c1)nc(SCC(=O)N1CCCCC1)n2CC | inactive
CN1CCN(C(=O)CSc2nnc(COc3ccc(Cl)cc3)o2)CC1 | inactive
Cc1ccc(CN(c2ccc(C(=O)NCc3ccccn3)cc2)S(C)(=O)=O)cc1 | inactive
Cc1cc(C)cc(CC(=O)N2CCC2(C)C(=O)NS(=O)(=O)c2ccc(Br)cc2)c1 (centres undefined) | inactive
NC(=O)c1ccc(NC(=O)COC(=O)c2ccc(Br)c(S(=O)(=O)N3CCOCC3)c2)cc1 | inactive
COC(=O)c1ccc(COC(=O)CSCC(=O)Nc2ccc(C)cc2C)cc1 | inactive
O=C(N/N=C/c1cccc([N+](=O)[O-])c1)c1cnccn1 | inactive
COc1cccc(/C=N/NC(=O)CNC(=O)C(c2ccccc2)c2ccccc2)c1O | inactive
O=c1cc(CN2CCN(S(=O)(=O)/C=C/c3ccccc3)CC2)c2ccc(O)cc2o1 | inactive
CCOC(=O)C1(CCOc2ccccc2)CCN(Cc2ccc(C(=O)OC)cc2)CC1 | inactive
